Source: PubChem BioAssay
Vaccinia mCherry: vaccinia inhibition (mCherry reporter); Vaccinia virus mCherry reporter infection, fluorescence; actives 0.63% (n = 310,000); Potency, µM (titrated, usually from 36.5 µM), for inactives: at the top dose activity change, negative = inhibition, most hits filed as inhibitors; calls by dose curve; tested in A549 cells; further: potency means the concentration at half of the fitted maximal effect; nearly all actives have a fitted effect of over 35% in size
Vaccinia Venus: vaccinia inhibition (Venus reporter); Vaccinia virus Venus reporter expression, fluorescence; Potency, µM (titrated, usually from 36.5 µM), without a hit: at the highest dose activity change, negative = inhibition, usual class: inhibitors; actives 0.46% (n = 330,000); calls by dose curve; tested in A549 cells; further: potency means the concentration at half of the fitted maximal effect; nearly all actives have a fitted effect of over 30% in size
Lassa entry inh: Lassa virus entry inhibition; Lassa virus pseudotype entry inhibition, cell reporter; Potency, µM (highest dose often 37.9 µM), inactives show at the highest dose activity change, negative = inhibition, actives largely listed as inhibitors; actives 1.2% (n = 300,000); AID 540256; calls by dose curve; tested in HEK293 cells; further: potency means the concentration at half of the fitted maximal effect; nearly all actives have a fitted effect of over 50% in size
FMDV inh: blocks foot and mouth disease virus | actives 1.2% (n = 410,000) | FMDV antiviral cell-based qHTS | Potency, µM (highest dose often 57.9 µM), for inactives: top-dose activity change, negative = inhibition, most hits filed as inhibitors; calls by dose curve; tested in HEK293T cells; further: read-out not given here; potency means the concentration at half of the fitted maximal effect; nearly all actives have a fitted effect of over 45% in size
HCMV inh: inhibitors of human cytomegalovirus; HFF cells, HCMV-luciferase reporter, 72 h; active compounds read low; activity change, negative = inhibition, % at 57.5 µM; actives 4.5% (n = 410,000); in the data active means activity change below about -60%; inconclusive means no clear call, values can overlap the other calls; inactive means above about -39%
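Two compound doses tested in HFFs infected with HCMV-luciferase, MOI 1 PFU/cell, 72 h at 37C. Lysate luminescence read with OneGlo; data normalized against buffer-only and 10uM Salinomycin inhibitor controls.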
Marburg entry inh: blocks Marburg virus binding to or entry into cells. Marburg virus pseudotyped entry inhibition, cell reporter. Potency, µM (titrated, usually from 37.8 µM), without a hit: at the top dose activity change, negative = inhibition, usual class: inhibitors. actives 1.8% (n = 300,000); calls by dose curve; tested in HEK293 cells; further: potency means the concentration at half of the fitted maximal effect
* hit, by the source's call; i = inactive; ? = inconclusive; . = no result given; ! = not confirmed by another sample; [ ] = remark or other dose. Shown are actives, neighbours in structure and some others; about 6.5% of the full set was active somewhere. On the % scale 0 is the no-effect control and ±100 the full control effect.

SMILES	Vaccinia mCherry	Vaccinia Venus	Lassa entry inh	FMDV inh	HCMV inh	Marburg entry inh
COc1ccc(CCC(=O)N2CCN(c3ccc([N+](=O)[O-])cc3)CC2)cc1OC	-9%	-18%	2%[46.1 µM]	?	-68*	?
Nc1nnc(N)c2ccccc12	-6%	-6%	9%	-19%	40	-20%[46.1 µM]
COc1ccc(CN(C)Cc2nc(Cc3cccc(F)c3)no2)c2cccnc12	?	?	?	10µM*	-82*	?
Cn1c2c(c(=O)n(C)c1=O)[C@@](NC(=O)C(C)(C)C)(C(F)(F)F)C(=O)N2	.	.	.	.	.	-3%
CCN(CC)C(=O)C1CCN(S(=O)(=O)c2ccc3oc4ccccc4c3c2)CC1	-24%	?	-27%	.	-70*	?
COc1ccccc1NC(=O)C1=C(C)Nc2ncnn2C1c1ccc[nH]1 (centres undefined)	-1%	-5%	2%[46.1 µM]	-12%	3	.
O=C(COC(=O)c1ccc(S(=O)(=O)N2CCCC2)cc1)Nc1cccnc1Cl	i	-16%	15%[46.1 µM]	-8%	-6	-5%[46.1 µM]
CC(C)(C)OC(=O)N1CCC(c2c(C(=O)NCc3ccc4c(c3)OCO4)cnn2-c2ccccc2Cl)CC1	-8%	-8%	-26%[46.1 µM]	-11%	0	.
CC1CCN(CC(O)CN2c3ccccc3Sc3ccccc32)CC1 (centres undefined)	-17%	?	.	?	.	.
CC(NC(=O)c1cc(F)ccc1F)c1nnc2n1CCN(Cc1ccco1)CC2 (centres undefined)	-2%	0%	.	-2%	.	.
Cc1[nH]c(-c2ccc3c(c2)OCO3)nc1C(=O)O	11%	-6%	.	7%	20	.
CCN(CC)S(=O)(=O)c1cc(OC)ccc1N=Nc1ccc(O)c2ncccc12	?	?	.	-20%	-97*	.
COc1ccc(C(C#N)CC(=O)c2ccc(OC)c(OCc3ccccc3)c2)cc1OC (centres undefined)	-18%	?	.	?	-70*	.
CCOc1ccc(NC(=O)c2cc3c(=O)n4cccc(C)c4nc3s2)cc1	0%	-3%	1%[46.1 µM]	-5%	14	-15%[46.1 µM]
O=C(O)C1Cc2ccccc2N2CCCC12 (centres undefined)	2%	-6%	10%[46.1 µM]	-8%	-61*	-1%[46.1 µM]
CCN1C/C(=C/c2ccc(N3CCOCC3)cc2)C(=O)/C(=C/c2ccc(N3CCOCC3)cc2)C1	11µM*	56%	?	28µM*	-102*	?
Cn1c(=O)c(-c2cccc(C#N)c2)nc2cnc(Oc3ccccc3)nc21	.	.	.	-7%	.	.
COc1ccc(C(C(=O)NC(C)(C)C)N(CCO)C(=O)CCC(=O)Nc2cc(C)on2)cc1 (centres undefined)	-6%	-1%	?	14%	0	8%[46.1 µM]
CC(C)NC(=O)c1csc(N2CCN(CCc3ccccc3)C2=O)n1	.	.	.	.	11	.
CN1OC[C@@H]2CN(C(=S)Nc3cc(C(F)(F)F)cc(C(F)(F)F)c3)[C@H](c3ccccc3Br)C[C@@H]21	.	.	.	.	3	.
COC(=O)c1cn(C(=O)c2ccc(OC)cc2)c2ccccc12	-22%	?	-20%[46.1 µM]	-22%	-65*	?
Cc1ccccc1OCC(=O)Nc1ccc2nc(SCC(=O)N3CCOCC3)sc2c1	-3%	-6%	7%[46.1 µM]	28µM*	-78*	-20%[46.1 µM]
CCN1CCN(C(=O)c2sc3ncnc(NCC4CCCO4)c3c2C)CC1 (centres undefined)	-10%	-4%	.	-9%	.	.
Cn1c(=O)oc2cc(S(=O)(=O)N3CCCC(C(=O)N4CCN(c5cccc(Cl)c5)CC4)C3)ccc21 (centres undefined)	?	?	3%[46.1 µM]	25µM*	?	-16%[46.1 µM]
O=C1CCCc2cc(S(=O)(=O)NCC3CCC(C(=O)Nc4ccccc4F)CC3)ccc2N1 (centres undefined)	-11%	-6%	-3%[46.1 µM]	-29%	-14	.
SMILES	Vaccinia mCherry	Vaccinia Venus	Lassa entry inh	FMDV inh	HCMV inh	Marburg entry inh
Cc1csc2nc(-c3ccc(NS(=O)(=O)c4cc(F)ccc4F)cc3)cn12	-10%	-7%	15%[46.1 µM]	8%	-22	.
COc1c(-c2ccc(O)cc2)oc2cc(O)cc(O)c2c1=O	20µM*	?	.	-1%	-5	.
COc1ccc(OC)c(CCNC(=O)C(C)n2nc(C)c3c(C)n(-c4ccccc4)nc3c2=O)c1 (centres undefined)	i	-12%	-22%[46.1 µM]	-8%	-10	?
O=C1CC2OCC=C3CN4CCC56c7cc([N+](=O)[O-])ccc7N1C5C2C3CC46 (centres undefined)	i	-1%	.	2%	-88*	.
CCc1ccccc1NC(=O)CN1C(=O)C2CCCN2c2ccc(S(=O)(=O)N(CC)CC)cc21 (centres undefined)	-5%	4%	9%[46.1 µM]	-4%	11	.
O=C(Nc1ccc2nc(SCC(=O)N3CCc4ccccc43)sc2c1)c1cccc(Cl)c1	-3%	-10%	-6%[46.1 µM]	-11%	37	24%[46.1 µM]
O=C(CCSCc1ccccc1Cl)N1CCN(c2ccc(F)cc2)CC1	-16%	-14%	10%[46.1 µM]	3%	-64*	.
CCOc1ccccc1CNC(=O)c1cc2occc2n1C	?	-14%	.	1%	-31	.
CCc1ccc(NC(=O)C2CCCN(c3nn4cc(-c5ccc(OC)cc5)nc4s3)C2)cc1 (centres undefined)	-13%	-30%	-6%[46.1 µM]	-15%	?	.
CC(C)(C)n1nnnc1C(C1CC1)N1CCC(n2c(=O)[nH]c3ccccc32)CC1 (centres undefined)	24%	4%	.	-26%	-10	.
O=C(CSc1ccc2ccccc2n1)N/N=C/c1ccccc1O	.	.	.	11%	-100*	.
CCN1CCN(Cc2ccc(NC(=O)c3ccc(C)c(NC(=O)c4c[nH]c5cc(C(F)(F)F)ccc5c4=O)c3)cc2C(F)(F)F)CC1	?	14µM*	.	?	-98*	.
COC(=O)C1CCCCN1Cc1nc(N(C)C)c2ccccc2n1 (centres undefined)	-8%	-11%	.	-3%	.	.
CCOc1cc(CNCc2ccncc2)cc(Br)c1OCc1ccccc1F	-1%[1.46 µM]	?	?	?	-70*	?
C[N+]1=CC2=c3c1c(O)c1c(c3=NCC2)C2(C=C(Br)C(=O)C(Br)=C2)CCN1	.	.	.	.	-102*	.
CC12CCC(=O)C=C1CCC1C2CCC2(C)C(O)(C(=O)CO)CCC12O (centres undefined)	-13%	-9%	-12%	-8%	-65*	-28%
COc1ccc(Nc2nccc3[nH]c(-c4ccccc4OC)cc23)cc1	.	.	.	.	-4	.
Cc1ccc2occ(/C=N/NC(=O)c3ccccc3O)c(=O)c2c1	.	.	.	10%	-83*	.
Cc1cc(CNC(=O)COC(=O)Cn2[nH]c(=O)c3ccccc3c2=O)cc(C)c1O	i	-20%	-4%	-9%	-98*	-2%
COc1cccc(/C=N/Nc2ncnc3scc(-c4ccccc4)c23)c1O	2µM*	?	5.2µM*	-2%	-100*	1.4µM*
CCCCN1C(=O)/C(=C2/Sc3ccccc3N2C)S/C1=N\c1ncn[nH]1	.	.	.	-23%	-78*	.
N#CC(C#N)=C1NC2(CCCCC2)Cc2ccccc21	.	.	.	-21%	-8	.
CCOc1ccc(C2NC(=O)c3n[nH]c(C)c32)cc1 (centres undefined)	i	-17%	.	-13%	-10	.
